Screening data as filed in PubChem.
Compounds with a hit are over-represented: about 6.1% of the library has one in this group of screens.
Cdc25B block = human M-phase inducer phosphatase 2 inhibition | 0.1% of 65,000 active | recombinant Cdc25B, OMFP fluorescence Ex485/Em525 | inhibition, %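 (compounds tested at 10 µM final in the well)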 | P30305 | AID 368; in the data active means inhibition above about 50%
M1 antag = antagonists of rat M1 muscarinic receptor; B-score at 10 µM; P08482; AID 628; 3.4% of 64,000 active; CHO-M1 cells, Fluo-4 calcium, ACh EC80 antagonist mode; hits give low values;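 active means calcium fluorescence response, raw or row-and-column corrected B-score, differing from the plate sample mean either way at a set confidence level, mostly lower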
MMP-13 inhibitor = blocks human MMP13 activity; AID 570; 0.07% of 65,000 active; inhibition, % at 4 µM; P45452; MMP-13 fTHP FRET cleavage, Mca fluorescence;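 active means inhibition above the mean of compound-free control plate wells plus 3 SD, cut at about 14% in these data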;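 further: 0% = DMSO wells and 100% = wells with reference MMP-13 inhibitor after basal subtraction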
M1 agonist = activates the M1 muscarinic receptor. CHO-M1 cells, Fluo-4 calcium fluorescence, agonist mode; hits give high values. B-score at 10 µM. 3% of 64,000 active. AID 626;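 active means fluorescence rise, raw or as B-score row- and column-corrected plate score, outside the 99.7% band of its plate's samples, either direction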
Hsp90 block = displaces geldanamycin probe from tumor Hsp90. P07900. NCI-N417 lysate Hsp90, Cy3B-geldanamycin FP displacement. inhibition, % at 30 µM. 0.35% of 64,000 active;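 active means inhibition above 50%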;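 further: 0% = tracer plus lysate wells and 100% = tracer alone without lysate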
MKP-1 inh = blocks human MKP-1 phosphatase activity; P28562; inhibition, %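 (compounds tested at a single concentration somewhere between 10 and 100 µM)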; recombinant MKP-1, OMFP hydrolysis fluorescence; 0.15% of 65,000 active;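 active means inhibition above about 50%, limit read from the data; inconclusive means inhibition over screen mean plus 3 SD, below that limit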;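 further: 0% = DMSO max control wells and 100% = wells with enzyme stopped by NaOH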
M1 ag confirm = rat M1 muscarinic agonism, confirmation; shares compounds with M1 agonist; CHO-M1 cells, Fluo-4 calcium fluorescence, agonist mode; actives lie on both sides; fluorescence change (max-min) at 10 µM; 19% of 1,700 active; AID 1488;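 active means fluorescence change differs from the solvent-only DMSO control mean at a set confidence level in both duplicate runs; inconclusive means differs from solvent-only control mean in just one of two runs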;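 further: an EC20 dose of acetylcholine follows compound addition during the same imaging run; raw fluorescence intensity difference in instrument units with no normalization to controls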
M4 ag counter = rat M4 muscarinic agonism, M1 counter-screen | shares compounds with M1 agonist | CHO M4/Gqi5 cells, Fluo-4 calcium fluorescence, agonist mode; actives lie on both sides | fluorescence change (max-min) at 10 µM | 9% of 1,700 active | AID 1741;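 active means fluorescence change differing from the plate's solvent-only control wells at 99.7% confidence in both duplicates, whether higher or lower; inconclusive means differs from solvent controls in only one of two duplicates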
Target sequence (P08485 whole entry, looked up): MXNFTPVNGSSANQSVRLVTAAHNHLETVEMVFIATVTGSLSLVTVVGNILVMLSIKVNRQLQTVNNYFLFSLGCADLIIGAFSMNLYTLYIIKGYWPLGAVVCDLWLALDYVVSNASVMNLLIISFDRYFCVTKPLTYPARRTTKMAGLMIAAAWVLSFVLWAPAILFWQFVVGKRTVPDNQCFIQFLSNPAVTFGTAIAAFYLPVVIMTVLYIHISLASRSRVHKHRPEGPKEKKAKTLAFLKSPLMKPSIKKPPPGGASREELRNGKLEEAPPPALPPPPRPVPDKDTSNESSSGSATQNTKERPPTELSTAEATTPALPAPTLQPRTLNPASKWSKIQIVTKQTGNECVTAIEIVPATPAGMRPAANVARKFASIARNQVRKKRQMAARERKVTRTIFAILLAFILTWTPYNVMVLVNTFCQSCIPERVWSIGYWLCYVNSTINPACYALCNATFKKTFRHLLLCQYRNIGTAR
* marks the source's active call; other numbers are inactive results; ? = inconclusive; / = no result given.

SMILES	Cdc25B block	M1 antag	MMP-13 inhibitor	M1 agonist	Hsp90 block	MKP-1 inh	M1 ag confirm	M4 ag counter
CCc1c(C)[nH]c2c1C(=O)C(CN1CCOCC1)CC2 (configuration not stated)	/	/	/	/	-4	/	/	/
CCOC(=O)C1C(=O)NC(C)C1c1ccccc1 (configuration not stated)	0	-0.2	0	0.78	0	-7	/	/
CN(C)c1ccc(/C=C/C(O)=C2/C(=O)N(C)C3(C)CC2c2ccccc2O3)cc1 (configuration not stated)	-9	0.17	7	28*	-1	20	232*	229*
CCN(C(=O)c1ccc(C(C)(C)C)cc1)c1nnc(Cn2nnc3ccccc32)s1	-13	-0.64	-2	3.2*	1	11	?	-54
O=C(O)c1ccc(COc2c(F)c(F)c(F)c(F)c2F)o1	-14	0.0094	2	0.34	-3	-12	/	/
Cc1cccc(N2CCN(C(=O)C3CCN(S(=O)(=O)c4cccc5nsnc45)CC3)CC2C)c1 (configuration not stated)	-1	-2	2	16*	-4	8	-33*	-88
CC(C)CC(C(=O)Nc1oc(-c2ccco2)c(-c2ccco2)c1C#N)N1C(=O)c2ccccc2C1=O (configuration not stated)	30	-1.9*	1	13*	-28	36	-5.6	-33
CCOC(=O)N1CCC(N2C(=O)c3ccccc3C2Nc2ccccc2C)CC1 (configuration not stated)	-17	0.4	4	0.78	-1	9	/	/
CCOc1ccc2oc(-c3ccccc3)c(C(=O)N3CCN(CCO)CC3)c2c1	-12	-0.62	-88	4.2*	-2	4	-9.5	?
CC(=O)Oc1ccc(C(=O)O)cc1OC(C)=O	2	1	-2	-0.51	48	15	/	/
O=C(c1ccc(CS(=O)(=O)c2c(Cl)cccc2Cl)o1)N1CCN(c2ccccn2)CC1	-8	-3*	0	3.4*	-2	9	-16	-24
COc1cccc(-n2c(SCC(=O)NCCc3ccccc3)nnc2-c2ccoc2C)c1	-18	0.55	-10	0.15	-3	4	/	/
Cn1c(-c2ccc(F)cc2)cnc1SCC(=O)Nc1ccccc1N1CCOCC1	-8	0.047	3	-0.11	-4	21	/	/
CSc1ccccc1NC(=O)c1cnccn1	4	0.97	0	0.017	-16	22	/	/
CCCCOc1ccc(S(=O)(=O)Nc2cccnc2)cc1	-17	-1.5	1	4.9*	-2	9	-1.3	?
COCCNC(=O)c1ccccc1NC(=O)C1COc2ccccc2O1 (configuration not stated)	-11	-0.29	4	5.7*	/	12	-29*	-120*
Cc1c(C(=O)Nc2ccc(F)cc2)oc2ccc(S(=O)(=O)N3CCC4(CC3)OCCO4)cc12	-6	-0.85	-1	4.7*	-4	36	-1.3	-35
CCOCCn1c(=O)c2c(nc3n2CCN3c2ccccc2)n(C)c1=O	-7	-1.8	1	1.2	-3	10	/	/
COc1ccc(CCC(=O)NCCc2cn3c(C)csc3n2)cc1	-11	0.07	-6	-0.3	-2	-3	/	/
Cc1ccc2oc3c(c(=O)c2c1)C(c1cccs1)N(CCCN(C)C)C3=O (configuration not stated)	-5	0.36	-1	-0.074	-2	13	/	/
Cc1ccc(-c2noc(CCC(=O)Nc3cccc(C#N)c3)n2)cc1	-4	-1.2	2	3.5*	-2	2	-9.5	-17
CCN1CC=C2C(C#N)=C(N)C(C#N)(C#N)C(CCc3ccccc3)C2C1 (configuration not stated)	-17	-2.5*	-61	32*	-6	17	247*	?
Cc1cc(=O)oc2ccc(OCC(=O)N(Cc3ccc(F)cc3)Cc3ccco3)cc12	-8	-2.4*	-4	6.4*	2	2	?	-37
CC(C)(C)c1ccccc1OCC(=O)Nc1ncn[nH]1	-1	1.4	0	-1.3	0	0	/	/
O=C(c1ccco1)c1nnn(Cc2ccccc2)c1-c1ccccc1	-7	0.012	8	-0.064	0	-2	/	/
SMILES	Cdc25B block	M1 antag	MMP-13 inhibitor	M1 agonist	Hsp90 block	MKP-1 inh	M1 ag confirm	M4 ag counter
COc1cc2c(OC)cccc2cc1C(=O)O	-7	0.57	-63	-0.84	0	0	/	/
COc1ccc(-c2[nH]ncc2-c2ccc3c(c2)OCCO3)c(O)c1	18	0.64	-5	0.037	0	-11	/	/
CCc1ccccc1NC(=O)Cn1nnc(-c2cccnc2)n1	-7	0.21	0	-0.63	-3	-18	/	/
Cc1ccc(C)c2[nH]c(=O)c(CN(Cc3ccco3)C(=O)Nc3ccccc3)cc12	-16	-0.37	2	5.2*	-3	0	-13	-47
O=C1CN(C(=O)c2ccc(Br)o2)C(c2ccccc2)c2cc(Cl)ccc2N1 (configuration not stated)	-6	0.0057	-1	0.32	-3	8	/	/
CCOc1ccc(OCC)c(NC(=O)C2CCN(S(=O)(=O)c3cnc[nH]3)CC2)c1	-1	0.63	0	-0.086	4	-7	/	/
N#Cc1c(N)oc(-c2ccco2)c1-c1ccco1	8	1.5	-6	0.82	-4	35	/	/
CC(=Nc1cccc(O)c1)c1sc2ccccc2c1O	20	-0.037	8	5.4*	3	-13	43	41
CC1(C)NC(=O)N(CC(O)COc2ccc(-c3ccc(C#N)cc3)cc2)C1=O (configuration not stated)	-4	-0.045	-154	-1.2	-3	5	/	/
Cc1ccc(S(=O)(=O)N2CCN(C(=O)CN3CCc4ccccc4C3)CC2)cc1	8	-1.7	0	-0.0078	-3	3	/	/
O=C(CSc1nc2ccccc2c(=O)n1CCCO)NCc1ccccc1	-1	-0.19	-2	0.064	-3	19	/	/
COc1ccc(C2N3CC4(C)CN2CC(C)(C3)C4)cc1OC (configuration not stated)	-11	0.47	4	-3.1*	/	5	-14	-65*
CCOc1ccccc1NC(=O)CN(c1cc(C)cc(C)c1)S(=O)(=O)c1c(C)noc1C	-11	-0.84	-4	20*	-2	4	-1.1	-19
CCOC(=O)N1CCC(NCCNC(=O)c2cccs2)CC1	-8	-2.6*	0	28*	0	5	256*	?
Cc1nc2ccccc2c2oc(C(=O)N3CCC(N4CCCCC4)CC3)cc12	-16	-0.94	-1	0.5	-6	-8	/	/
COc1ccc(S(=O)(=O)N2CCCC2C(=O)Nc2ccc(C(C)=O)cc2)cc1 (configuration not stated)	-7	1.2	-2	-0.37	-1	0	/	/
CCN1C(=O)c2cccc3c(NC(=O)c4ccc5c(c4)OCCO5)ccc1c23	-13	0.036	5	9*	-4	6	2.8	134*
